Records with an inconclusive call do not appear. Activity calls are given as the source filed them. How the source made its calls, unless noted: active means hit-call score of the fitted dose curve at least 0.9, where 1 is the maximum; inconclusive means response in the unintended direction; inactive means score below 0.9.

This note sets out measurements from PubChem BioAssay (EPA / NIEHS).

A short description of assay [1]: TOX21_p53_BLA_p2_viability: Viability Assessment in the Tox21 HCT-116 p53 Agonism Beta-lactamase Assay, Phase 2 (AID 2283591).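 Further: actives lower the ATP signal meaning cytotoxicity.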 The gist of the method:
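HCT116 p53-bla cells, 4000/well, dosed after 5 h plating (217-fold dilution of DMSO stocks) and incubated 16 h at 37C. Viability taken as cellular ATP by CellTiter-Glo luminescence after 30 min RT; signal loss marks cytotoxicity.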

For assay [2], the target named is Cellular tumor antigen p53 (Homo sapiens) (UniProt P04637). The experiment in a line: TOX21_p53_BLA_p2_ratio: Tox21 HCT-116 p53 Agonism Beta-lactamase Assay, Ratio, Phase 2 (AID 2283592). The gist of the method:
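An inducible beta-lactamase reporter in HCT116 cells signals p53 pathway activation. After 16 h chemical exposure at 37C, cells load CCF4-AM substrate for 2 h at room temperature; activity is the cleaved/uncleaved emission ratio relative to DMSO.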

Assay [3] is described as follows: TOX21_p53_BLA_p3_viability: Viability Assessment in the Tox21 HCT-116 p53 Agonism Beta-lactamase Assay, Phase 3 (AID 2283593).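 Further: cells exposed to compound for 16 h before reading.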 The method in brief:
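HCT116 cells, 4000/well, dosed 5 h after plating by pin transfer (217-fold dilution from DMSO stock) and incubated 16 h at 37C, 5% CO2. Viability read as ATP luminescence with CellTiter-Glo after 30 min at room temperature.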

Assay [4] can be described thus: TOX21_p53_BLA_p4_viability: Viability Assessment in the Tox21 HCT-116 p53 Agonism Beta-lactamase Assay, Phase 4 (AID 2283597).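 Further: hits lower the luminescence signal meaning cytotoxicity.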 The gist of the method: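 Compound exposure of HCT116 cells lasts 16 h at 37C, 5% CO2, with DMSO stocks diluted 217-fold. Cellular ATP is then quantified by CellTiter-Glo luminescence after 30 min at room temperature.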
The nature of assay [5]: TOX21_p53_BLA_p5_viability: Viability Assessment in the Tox21 HCT-116 p53 Agonism Beta-lactamase Assay, Phase 5 (AID 2283600). The gist of the method: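 Counter-readout for cytotoxicity: ATP-dependent luminescence from CellTiter-Glo, read in the beta-lactamase wells after 30 min at RT, following a 16 h compound exposure at 37C.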
Assay [6] addresses Cellular tumor antigen p53 (Homo sapiens) (UniProt P04637). The experiment in a line: TOX21_p53_BLA_p4_ratio: Tox21 HCT-116 p53 Agonism Beta-lactamase Assay, Ratio, Phase 4 (AID 2283601). The method in brief: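 HCT-116 p53 beta-lactamase reporter cells (4000/well) preincubated 5 h, then compound (217-fold dilution of DMSO stock) for 16 h at 37C. CCF4-AM substrate added 2 h at room temperature; 460/530 nm emission ratio fitted upward versus DMSO.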

For assay [7] the target is unchanged. The experiment in a line: TOX21_p53_BLA_p5_ratio: Tox21 HCT-116 p53 Agonism Beta-lactamase Assay, Ratio, Phase 5 (AID 2283599). The method in brief:
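HCT-116 p53-bla cells (4000/well) plated 5 h, dosed with compound (217-fold DMSO dilution) for 16 h at 37 C; CCF4-AM substrate 2 h at room temperature. Activity is the 460/530 nm emission ratio (405 nm excitation), fitted in gain-of-signal direction versus DMSO.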

Assay [8] in a line: CCTE_Harrill_HTTr_Viability_MCF7: CCTE's 6-hour Cell Viability Assessment for the High-Throughput Transcriptomics (HTTr) Platform, in MCF-7 cells cultured in DMEM + 10% fetal bovine serum, Harrill Lab (AID 2284010; active means hit-call score of the fitted dose curve at least 0.9, where 1 is the maximum; inactive means score below 0.9). The gist of the method: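 Membrane integrity was scored by high-content imaging of propidium iodide dye exclusion after a 6 h exposure across an eight-point dilution series. Data were fitted bidirectionally relative to DMSO as negative control and baseline.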

The nature of assay [9]: CCTE_Harrill_HTTr_Apoptosis_MCF7: CCTE's 6-hour Apoptosis Assessment for the High-Throughput Transcriptomics (HTTr) Platform, in MCF-7 cells cultured in DMEM + 10% fetal bovine serum, Harrill Lab (AID 2284011; active means hit-call score of the fitted dose curve at least 0.9, where 1 is the maximum; inactive means score below 0.9). The gist of the method:
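Cells are dosed with test chemicals at eight concentrations and imaged 6 hours later for caspase-3/7 activity using a green fluorogenic detection reagent. Activity is fitted in both directions against DMSO controls.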

Chain of Cellular tumor antigen p53 (Homo sapiens) (P04637 whole entry, looked up): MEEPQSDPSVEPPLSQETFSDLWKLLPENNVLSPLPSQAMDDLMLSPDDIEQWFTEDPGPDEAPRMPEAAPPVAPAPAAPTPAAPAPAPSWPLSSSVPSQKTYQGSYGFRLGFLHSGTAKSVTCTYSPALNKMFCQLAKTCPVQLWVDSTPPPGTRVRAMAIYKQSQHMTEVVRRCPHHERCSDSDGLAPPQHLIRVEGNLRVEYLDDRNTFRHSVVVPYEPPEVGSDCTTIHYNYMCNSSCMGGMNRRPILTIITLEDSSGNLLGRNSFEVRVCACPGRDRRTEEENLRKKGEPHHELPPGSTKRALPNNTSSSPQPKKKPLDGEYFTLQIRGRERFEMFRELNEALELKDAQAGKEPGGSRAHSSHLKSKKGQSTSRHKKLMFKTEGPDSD

Regarding `C=C[C@]1(C)C[C@@H](OC(=O)CSCCN(CC)CC)[C@]2(C)[C@H](C)CC[C@]3(CCC(=O)[C@H]32)[C@@H](C)[C@@H]1O`, the outcome in assay [1], in [2], in [3], in [4] and in [5] was inactive.

Turning to `CCN1CCC[C@H]1CNC(=O)c1cc(S(N)(=O)=O)ccc1OC`, the call in assay [1], in assay [2], in assay [3], in assay [4], in [5] and in assay [6] was inactive.

With `O=c1cc[nH]c(=O)[nH]1`, the outcome in assay [1], in [2], in assay [3], in assay [4], in assay [5] and in assay [6] was inactive.

On to `N[C@H]1C(O)O[C@H](CO)[C@@H](O)[C@@H]1O` (stereo partly specified), for which the call in [1], in assay [2], in assay [3], in assay [7], in assay [5] and in [6] was inactive.

For `O=C1OC2(c3ccc(O)cc3Oc3cc(O)ccc32)c2ccc(N=C=S)cc21`, the call in assay [1], in assay [2], in [3], in [4], in [5] and in assay [6] was inactive.

Regarding `CC1(C)S[C@@H]2[C@H](NC(=O)C(C(=O)O)c3ccsc3)C(=O)N2[C@H]1C(=O)O` (stereo partly specified), the molecule was called inactive in [1], in [2], in [3], in [7] and in assay [5].

With `CC[C@H]1OC(=O)[C@H](C)[C@@H](O[C@H]2C[C@@](C)(OC)[C@@H](O)[C@H](C)O2)[C@H](C)[C@@H](O[C@@H]2O[C@H](C)C[C@H](N(C)C)[C@H]2O)[C@](C)(O)C[C@@H](C)CN(C)[C@H](C)[C@@H](O)[C@]1(C)O`, the result in assay [1], in assay [2], in assay [3], in [4], in [5] and in assay [6] was inactive.

`CCN(CC)S(=O)(=O)c1ccc(C(=O)O)cc1`: the molecule was called inactive in [1], in [2], in [3] and in assay [7].

`O=C(O)CSCC(=O)NC1CCSC1=O` (stereo unspecified): the molecule was called inactive in assay [1], in [2], in assay [3] and in [7].

Consider `CCC(=O)C=CC1C(C)=CCCC1(C)C` (stereo unspecified), for which the molecule was classed as inactive in assay [1], in assay [2], in [3], in assay [7] and in assay [5].

As for `CCN1CCN(c2cc3c(cc2F)c(=O)c(C(=O)O)cn3C2CC2)CC1`, the outcome in assay [1], in assay [2], in [3], in assay [7] and in assay [5] was inactive.

`CC1(C)C(=O)C(C)(C)C1=O`: the molecule was classed as inactive in assay [1], in assay [2], in [3], in [7] and in assay [5].

Consider `CCC(=O)c1ccc2c(c1)N(CCCN1CCN(CCO)CC1)c1ccccc1S2`, for which the molecule was called inactive in [1], in assay [2], in assay [3], in assay [5] and in assay [6]. Moreover, the AC50 in [4] is 33.3 µM (active).

On to `Cc1nccn1CC1CCc2c(c3ccccc3n2C)C1=O` (stereo unspecified), for which the molecule was classed as inactive in assay [1], in assay [2], in assay [3], in [4], in assay [5] and in [6].

For the molecule `CCCCCCCCCCCCCCCBr`, the outcome in assay [1], in assay [2], in [3], in assay [4] and in assay [5] was inactive.

As to `CC(C(O)c1ccccc1)N(C)CCOC(c1ccccc1)c1ccccc1` (stereo unspecified), the molecule was called inactive in assay [1], in assay [2], in assay [3] and in assay [5]. For the same molecule, in [4], the AC50 is 42.2 µM (active).

With `CO[Si](OC)(OC)OC`, the outcome in assay [1], in [2], in assay [3] and in [7] was inactive.

Take `CCOC(=O)[C@H](CCc1ccccc1)N[C@@H](C)C(=O)N(CC(=O)O)C1Cc2ccccc2C1`: the molecule was called inactive in [1], in assay [2], in assay [3], in [5] and in [6]. Further, the AC50 in assay [4] was 7.13 µM (active).

In the case of `O=C(O)c1ccccc1S`, the result in [1], in assay [2], in assay [3] and in [7] was inactive.

Take `Cl[Si](Cl)(c1ccccc1)c1ccccc1`: the call in assay [1], in [2], in [3] and in assay [5] was inactive.

`O=C(NCCNCC(O)COc1ccc(O)cc1)N1CCOCC1` (stereo unspecified): the call in assay [1], in assay [2], in [3], in assay [7], in assay [5] and in assay [6] was inactive.

Take `COc1ccccc1N1CCN(CCCCNC(=O)c2ccc(-c3ccc(C(C)=O)cc3)cc2)CC1`: the call in [1], in assay [2], in assay [3], in assay [5] and in [6] was inactive.

In the case of `C[Si](C)(C)C`, the result in [1], in assay [2], in [3], in [7] and in [6] was inactive.

Take `COc1ccc(C2C(=O)c3ccccc3C2=O)cc1`: the call in assay [1], in assay [2], in assay [3], in [5] and in assay [6] was inactive.

As for `O=C(O)[C@H](O)[C@@H](O)[C@H](O[C@@H]1O[C@H](CO)[C@H](O)[C@H](O)[C@H]1O)[C@H](O)CO`, the molecule was classed as inactive in [1], in assay [2], in assay [3] and in assay [5].

As to `C[N+](C)(C)CCOC(N)=O`, the result in [1], in assay [2], in assay [3], in assay [5] and in assay [6] was inactive.

With `CCC(N)(CO)CO`, the result in assay [1], in assay [2], in assay [3], in [5] and in assay [6] was inactive.

Take `CCCCCCCCCCCCOC(=O)c1ccc(O)cc1`: the molecule was called inactive in [1], in [2], in assay [3], in [7], in [5] and in assay [6].

For `C1C[C@@H]2[C@H]3CC[C@H](C3)[C@@H]2C1`, the molecule was called inactive in assay [1], in assay [2], in assay [3], in assay [5] and in assay [6].

Turning to `COC(=O)CC#N`, the molecule was classed as inactive in assay [1], in [2], in assay [3] and in [6].

`CCC(=O)OCC(=O)[C@@]1(OC(=O)CC)[C@H](C)C[C@H]2[C@H]3[C@H]([C@@H](O)C[C@@]21C)[C@@]1(C)C=CC(=O)C=C1C[C@H]3Cl`: the molecule was classed as inactive in [1], in assay [2], in assay [3], in assay [7], in [5] and in assay [6].

In the case of `COc1ccccc1OCC(O)COC(N)=O` (stereo unspecified), the molecule was called inactive in assay [1], in assay [2], in assay [3], in [7], in [5] and in assay [8]. Moreover, the outcome in assay [9] was inactive.

For `CO/N=C(\C(=O)N[C@@H]1C(=O)N2C(C(=O)OCOC(=O)C(C)(C)C)=C(/C=C\c3scnc3C)CS[C@H]12)c1csc(N)n1`, the result in assay [1], in [2], in assay [3], in assay [7] and in assay [6] was inactive.

`O=C1c2ccccc2S(=O)(=O)N1CCCCN1CCN(c2ncccn2)CC1`: the call in assay [1], in assay [2], in assay [3] and in [5] was inactive.

With `CC1(C)CCC(NC(=O)[C@@H](N)CCC(=O)O)CC1`, the molecule was classed as inactive in [1], in assay [2], in assay [3], in assay [7] and in [6].

As to `Cc1cc(O)cc2c1O[C@](C)(CCC[C@H](C)CCC[C@H](C)CCCC(C)C)CC2`, the molecule was classed as inactive in assay [1], in assay [2], in assay [3], in [7], in [5] and in assay [6].
